According to the supplement of paper PMC10127200:
Counter-ions that a name gives are not always drawn.

These compounds were tested on OVCAR4 (assay: Euclidean distance of Cell Painting phenotypic profile (signed KS, 77 features) to DMSO centroid (dimensionless distance); 5 or 10 uM (library dependent); higher = stronger phenotypic change vs DMSO (phenoactivity)). Conditions: 48 h.
How it was run: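 Stained cells were imaged confocally at 20X with 9 fields per well, after 48 h of exposure to library compounds at 10 or 5 uM (set by library; 0.1% DMSO final). The cells were five cancer lines and a healthy fibroblast line. From the images, Harmony extracted 77 features, each expressed as a signed Kolmogorov-Smirnov statistic relative to same-plate vehicle wells. Phenoactivity is measured as Euclidean distance to the median vehicle profile, using plate-position-corrected, correlation-weighted profiles averaged across replicates at the top dose.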

Compound | Euclidean distance
CN(C)c1ccc(O)c2c1C[C@H]1C[C@H]3[C@H](N(C)C)C(O)=C(C(N)=O)C(=O)[C@@]3(O)C(O)=C1C2=O [Minocycline HCl] | 1.14
Clc1ccc(CCCOCCCN2CCCCC2)cc1 [Pitolisant hydrochloride] | 0.758
Clc1ccc(C(c2ccccc2Cl)C(Cl)Cl)cc1 (stereo not given) [Mitotane] | 1.45
CCOCC(O)COc1ccc(NC(=O)CC[S+](C)C)cc1 (stereo not given) [Suplatast Tosylate] | 1.13
Cc1onc(-c2ccccc2)c1C(=O)N[C@@H]1C(=O)N2[C@@H]1SC(C)(C)[C@@H]2C(=O)O [Oxacillin sodium monohydrate] | 1.37
NCC(=O)CCC(=O)O [5-Aminolevulinic acid HCl] | 2
NS(=O)(=O)c1cc2c(cc1Cl)NC(C1CC3C=CC1C3)NS2(=O)=O (stereo not given) [Cyclothiazide] | 2.44
CC(C)N1CCN(Cc2cnc(-c3cc(-c4cccc5[nH]ccc45)cc4[nH]ncc34)o2)CC1 | 3.89
CC1(C)O[C@H]2CC(=O)OC[C@]23[C@H]2CC[C@@]4(C)[C@H](c5ccoc5)OC(=O)[C@H]5O[C@]54[C@]2(C)C(=O)C[C@@H]13 [Limonin] | 1.05
COc1ccc(C2CC(=O)c3c(O)cc(OC4OC(COC5OC(C)C(O)C(O)C5O)C(O)C(O)C4O)cc3O2)cc1OC (stereo not given) [Methyl-Hesperidin] | 1.25
CC1(C)S[C@@H]2[C@H](NC(=O)Cc3ccccc3)C(=O)N2[C@H]1C(=O)O.CCN(CC)CCOC(=O)c1ccc(N)cc1 [Penicillin G Procaine] | 1.24
CN1CCCN=C1/C=C/c1cccs1 [Pyrantel Pamoate] | 1.2
O=C(Nc1ccc(-c2ccnc(Nc3ccc(N4CCOCC4)cc3)n2)cc1)C1CCCN1 (stereo not given) | 0.844
NC(=O)[C@@H]1CC[C@@H]2CN1C(=O)N2OS(=O)(=O)O [Avibactam sodium] | 1.24
CC(C)(C(=O)c1cccnc1)c1cccnc1 [Metyrapone] | 1.85
O=C(OC[C@H]1O[C@@H](OC(=O)c2cc(O)c(O)c(OC(=O)c3cc(O)c(O)c(O)c3)c2)[C@H](OC(=O)c2cc(O)c(O)c(OC(=O)c3cc(O)c(O)c(O)c3)c2)[C@@H](OC(=O)c2cc(O)c(O)c(OC(=O)c3cc(O)c(O)c(O)c3)c2)[C@@H]1OC(=O)c1cc(O)c(O)c(OC(=O)c2cc(O)c(O)c(O)c2)c1)c1cc(O)c(O)c(OC(=O)c2cc(O)c(O)c(O)c2)c1 [Tannic acid] | 1.05
CN(C)CCOc1ccc(/C(=C(/CCCl)c2ccccc2)c2ccccc2)cc1 [Toremifene Citrate] | 2.17
O=C(O[C@H]1CN2CCC1CC2)N1CCc2ccccc2[C@@H]1c1ccccc1 [Solifenacin succinate] | 1.98
CCN(c1cc(-c2ccc(CN3CCOCC3)cc2)cc(C(=O)NCc2c(C)cc(C)[nH]c2=O)c1C)C1CCOCC1 [Tazemetostat (EPZ-6438)] | 1.16
CC(C)(Oc1ccc(C(=O)c2ccc(Cl)cc2)cc1)C(=O)O [Choline Fenofibrate] | 0.848

Compound | Euclidean distance
CC(C)(O)CC(=O)NCCn1ccc2ncnc(Nc3ccc(Oc4cccc(C(F)(F)F)c4)c(Cl)c3)c21 | 1.73
O=C(c1cccc(Cl)c1F)N1CCN(Cc2cccc(Nc3nccs3)n2)CC1 | 2.83
C[N+](C)(C)CCOC(N)=O [Carbachol] | 1.56
CC(C)OC(=O)CCC/C=C\C[C@@H]1[C@@H](/C=C/[C@@H](O)COc2cccc(C(F)(F)F)c2)[C@H](O)C[C@@H]1O [Travoprost] | 1.25
CCOc1cc(N)c(Cl)cc1C(=O)NCC1CN(Cc2ccc(F)cc2)CCO1 (stereo not given) [Mosapride] | 1.09
CC1(C)C2CCC1(C)C(O)C2 (stereo not given) [Borneol] | 1.08
Nc1nc(F)nc2c1ncn2[C@@H]1O[C@H](CO)[C@@H](O)[C@@H]1O [Fludarabine] | 1.63
NNc1nncc2ccccc12 [Hydralazine HCl] | 0.975
CC(C)Cc1ccc(C(C)C(=O)OCc2ccccn2)cc1 (stereo not given) [Ibuprofen piconol] | 1.2
CC(C)(Sc1cc(C(C)(C)C)c(O)c(C(C)(C)C)c1)Sc1cc(C(C)(C)C)c(O)c(C(C)(C)C)c1 [Probucol] | 1.14
CC(C)c1cc(C(=O)N2Cc3ccc(CN4CCN(C)CC4)cc3C2)c(O)cc1O | 2.89
CN1[C@@H](CC(=O)c2ccccc2)CCC[C@H]1C[C@H](O)c1ccccc1 [Lobeline hydrochloride] | 1.16
COc1cc2c(cc1OC)[C@H]1C[C@@H](OC(=O)[C@@H](N)C(C)C)[C@H](CC(C)C)CN1CC2 [Valbenazine tosylate] | 1.05
Cc1c(C(=O)N2CCOc3ccc(-c4ccc(N)nc4)cc3C2)ccc(S(C)(=O)=O)c1F | 3.43
C[C@@H](c1ncncc1F)[C@](O)(Cn1cncn1)c1ccc(F)cc1F [Voriconazole] | 1.25
CN(C)CC/C=C1/c2ccccc2COc2ccc(CC(=O)O)cc21 [Olopatadine HCl] | 0.734
NCC(=O)Nc1ccc(-n2nc(C(F)(F)F)cc2-c2ccc3c(ccc4ccccc43)c2)cc1 | 1.38
COc1cc2c(Oc3ccc(NC(=O)C4(C(=O)Nc5ccc(F)cc5)CC4)cc3F)ccnc2cc1OCCCN1CCOCC1 | 3.97
Cc1cn([C@H]2C[C@H](N=[N+]=[N-])[C@@H](CO)O2)c(=O)[nH]c1=O [Zidovudine] | 0.957
COc1cc2nc(N3CCN(C(=O)c4ccco4)CC3)nc(N)c2cc1OC [Prazosin HCl] | 0.59
